# Experimental data reported in the supplement of paper PMC8728848.
# Many of the other results were omitted from the sample, so the strongest signals are more common in it than they were.
# Tests used:
# Experiment in all cases: glycan array binding signal (z-score within array); higher = stronger binding
# Settings in all cases: glycan notation: IUPAC condensed, linker removed
# [1] = molecular target: Fuc(a1-2)Gal(b1-3)GlcNAc(b1-3)Gal(b1-4)Glc
# Outline: (§1)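 The binding signal is a Z-score computed within each array and averaged over linkers. Arrays of the same protein sequence at different concentrations or buffers were also averaged together. Data originate from 3228 arrays in the Consortium for Functional Glycomics database, kept only where the protein sequence was available.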
# [2] = molecular target: Fuc(a1-2)Gal(b1-4)GlcNAc(b1-2)Man(a1-6)[Gal(b1-4)GlcNAc(b1-2)Man(a1-3)]Man(b1-4)GlcNAc(b1-4)GlcNAc
# Outline: as §1
# [3] = molecular target: Fuc(a1-2)Gal(b1-4)GlcNAc(b1-3)Gal(b1-4)GlcNAc(b1-3)Gal(b1-4)GlcNAc
# Outline: as §1
# [4] = molecular target: Fuc(a1-2)Gal(b1-4)GlcNAc6S
# Outline: as §1
# [5] = molecular target: Fuc(a1-2)Gal6S(b1-4)GlcNAc
# Outline: as §1
# [6] = molecular target: Fuc(a1-3)[Gal(b1-4)]GlcNAc
# Outline: as §1
# Gal(a1-3)Gal(b1-4)Glc = molecular target: Gal(a1-3)Gal(b1-4)Glc
# Outline: as §1
# Gal(b1-3)GalNAc = molecular target: Gal(b1-3)GalNAc
# Outline: as §1
# [7] = molecular target: Gal(b1-3)GlcNAc(b1-3)Gal(b1-4)Glc
# Outline: as §1
# [8] = molecular target: Gal(b1-4)GlcNAc(b1-3)Gal(b1-4)Glc
# Outline: as §1
# GlcA(b1-3)Gal = molecular target: GlcA(b1-3)Gal
# Outline: as §1
# [9] = molecular target: GlcNAc(b1-3)[GlcNAc(b1-6)]Gal(b1-4)GlcNAc
# Outline: as §1
# [10] = molecular target: GlcNAc(b1-4)GlcNAc(b1-4)GlcNAc(b1-4)GlcNAc(b1-4)GlcNAc(b1-4)GlcNAc
# Outline: as §1
# [11] = molecular target: Man(a1-2)Man(a1-2)Man(a1-3)Man
# Outline: as §1
# Man(a1-3)[Man(a1-6)]Man = molecular target: Man(a1-3)[Man(a1-6)]Man
# Outline: as §1
# Man(b1-4)GlcNAc = molecular target: Man(b1-4)GlcNAc
# Outline: as §1
# [12] = molecular target: Neu5Ac(a2-3)Gal(b1-4)[Fuc(a1-3)]GlcNAc(b1-6)[Gal(b1-3)]GalNAc
# Outline: as §1
# [13] = molecular target: Neu5Ac(a2-6)Gal(b1-4)GlcNAc(b1-2)Man(a1-6)[GlcNAc(b1-2)Man(a1-3)]Man(b1-4)GlcNAc(b1-4)GlcNAc
# Outline: as §1
# [14] = molecular target: Fuc(a1-2)[Gal(a1-3)]Gal(b1-3)GlcNAc
# Outline: as §1
# [15] = molecular target: Fuc(a1-2)[Gal(a1-3)]Gal(b1-4)Glc
# Outline: as §1
# Gal(b1-3)Gal(b1-4)GlcNAc = molecular target: Gal(b1-3)Gal(b1-4)GlcNAc
# Outline: as §1
# [16] = molecular target: Gal(b1-4)GalNAc(b1-3)[Fuc(a1-2)]Gal(b1-4)GlcNAc
# Outline: as §1
# [17] = molecular target: Gal(b1-4)GlcNAc(b1-3)Gal(b1-4)GlcNAc
# Outline: as §1
# Gal3S(b1-3)GlcNAc = molecular target: Gal3S(b1-3)GlcNAc
# Outline: as §1
# Gal6S(b1-4)Glc6S = molecular target: Gal6S(b1-4)Glc6S
# Outline: as §1
# Gal6S(b1-4)GlcNAc = molecular target: Gal6S(b1-4)GlcNAc
# Outline: as §1
# GalNAc(b1-3)Gal = molecular target: GalNAc(b1-3)Gal
# Outline: as §1
# GlcNAc(b1-4)GlcNAc = molecular target: GlcNAc(b1-4)GlcNAc
# Outline: as §1
# Man(a1-2)Man(a1-3)Man = molecular target: Man(a1-2)Man(a1-3)Man
# Outline: as §1
# [18] = molecular target: Man(a1-2)Man(a1-3)[Man(a1-2)Man(a1-6)]Man(a1-6)[Man(a1-2)Man(a1-2)Man(a1-3)]Man(b1-4)GlcNAc(b1-4)GlcNAc
# Outline: as §1
# [19] = molecular target: Neu5Ac(a2-3)Gal(b1-3)GlcNAc
# Outline: as §1
# [20] = molecular target: Neu5Ac(a2-3)Gal(b1-3)GlcNAc(b1-3)Gal(b1-3)GlcNAc
# Outline: as §1
# [21] = molecular target: Neu5Ac(a2-3)Gal(b1-3)[Fuc(a1-4)]GlcNAc
# Outline: as §1
# [22] = molecular target: Neu5Ac(a2-3)Gal(b1-3)[Neu5Ac(a2-3)Gal(b1-4)]GlcNAc
# Outline: as §1
# [23] = molecular target: Neu5Ac(a2-3)Gal(b1-4)GlcNAc(b1-3)Gal(b1-4)GlcNAc(b1-3)Gal(b1-4)GlcNAc
# Outline: as §1
# [24] = molecular target: Neu5Ac(a2-3)Gal(b1-4)GlcNAc(b1-3)Gal(b1-4)[Fuc(a1-3)]GlcNAc
# Outline: as §1
# [25] = molecular target: Neu5Ac(a2-3)Gal6S(b1-4)[Fuc(a1-3)]GlcNAc
# Outline: as §1
# Neu5Ac(a2-3)GalNAc = molecular target: Neu5Ac(a2-3)GalNAc
# Outline: as §1
# [26] = molecular target: Neu5Ac(a2-6)Gal(b1-4)GlcNAc
# Outline: as §1
# [27] = molecular target: Neu5Ac(a2-6)Gal(b1-4)GlcNAc(b1-3)Gal(b1-4)GlcNAc
# Outline: as §1
# Neu5Gc(a2-6)GalNAc = molecular target: Neu5Gc(a2-6)GalNAc
# Outline: as §1
binder,measurement,setting,value
"TbCVNHOa (Tuber borchii), Q5MK11 (protein) MSYADSSRNAVLTNGGRTLRAECRNADGNWVTSELDLDTCIGNPNGFLGWGMQNFSHSSEDIKLEEGGRKLTCRPKTVDGGFRERQGIDLNRIQNVNGRLVFQ",glycan array binding signal (z-score),[1],1.94
same,glycan array binding signal (z-score),[2],-0.642
same,glycan array binding signal (z-score),[3],-0.116
same,glycan array binding signal (z-score),[4],0.067
same,glycan array binding signal (z-score),[5],0.327
same,glycan array binding signal (z-score),[6],-0.024
same,glycan array binding signal (z-score),Gal(a1-3)Gal(b1-4)Glc,1.45
same,glycan array binding signal (z-score),Gal(b1-3)GalNAc,-0.24
same,glycan array binding signal (z-score),[7],2.76
same,glycan array binding signal (z-score),[8],1.38
same,glycan array binding signal (z-score),GlcA(b1-3)Gal,-0.018
same,glycan array binding signal (z-score),[9],0.219
same,glycan array binding signal (z-score),[10],-0.762
same,glycan array binding signal (z-score),[11],5.14
same,glycan array binding signal (z-score),Man(a1-3)[Man(a1-6)]Man,-0.273
same,glycan array binding signal (z-score),Man(b1-4)GlcNAc,-0.533
same,glycan array binding signal (z-score),[12],0.487
same,glycan array binding signal (z-score),[13],-0.034
"mLPHN-1 (Mus musculus), Q80TR1 (protein) MARLAAALWSLCVTTVLVTSATQGLSRAGLPFGLMRRELACEGYPIELRCPGSDVIMVENANYGRTDDKICDADPFQMENVQCYLPDAFKIMSQRCNNRTQCVVVAGSDAFPDPCPGTYKYLEVQYDCVPYIFVCPGTLQKVLEPTSTHESEHQSGAWCKDPLQAGDRIYVMPWIPYRTDTLTEYASWEDYVAARHTTTYRLPNRVDGTGFVVYDGAVFYNKERTRNIVKYDLRTRIKSGETVINTANYHDTSPYRWGGKTDIDLAVDENGLWVIYATEGNNGRLVVSQLNPYTLRFEGTWETGYDKRSASNAFMVCGVLYVLRSVYVDDDSEAAGNRVDYAFNTNANREEPVSLAFPNPYQFVSSVDYNPRDNQLYVWNNYFVVRYSLEFGPPDPSAGPATSPPLSTTTTARPTPLTSTASPAATTPLRRAPLTTHPVGAINQLGPDLPPATAPAPSTRRPPAPNLHVSPELFCEPREVRRVQWPATQQGMLVERPCPKGTRGIASFQCLPALGLWNPRGPDLSNCTSPWVNQVAQKIKSGENAANIASELARHTRGSIYAGDVSSSVKLMEQLLDILDAQLQALRPIERESAGKNYNKMHKRERTCKDYIKAVVETVDNLLRPEALESWKDMNATEQVHTATMLLDVLEEGAFLLADNVREPARFLAAKQNVVLEVTVLNTEGQVQELVFPQEYPSENSIQLSANTIKQNSRNGVVKVVFILYNNLGLFLSTENATVKLAGEAGTGGPGGASLVVNSQVIAASINKESSRVFLMDPVIFTVAHLEAKNHFNANCSFWNYSERSMLGYWSTQGCRLVESNKTHTTCACSHLTNFAVLMAHREIYQGRINELLLSVITWVGIVISLVCLAICISTFCFLRGLQTDRNTIHKNLCINLFLAELLFLVGIDKTQYEVACPIFAGLLHYFFLAAFSWLCLEGVHLYLLLVEVFESEYSRTKYYYLGGYCFPALVVGIAAAIDYRSYGTEKACWLRVDNYFIWSFIGPVSFVIVVNLVFLMVTLHKMIRSSSVLKPDSSRLDNIKSWALGAIALLFLLGLTWAFGLLFINKESVVMAYLFTTFNAFQGVFIFVFHCALQKKVHKEYSKCLRHSYCCIRSPPGGTHGSLKTSAMRSNTRYYTGTQSRIRRMWNDTVRKQTESSFMAGDINSTPTLNRGTMGNHLLTNPVLQPRGGTSPYNTLIAESVGFNPSSPPVFNSPGSYREPKHPLGGREACGMDTLPLNGNFNNSYSLRSGDFPPGDGGPEPPRGRNLADAAAFEKMIISELVHNNLRGASGGAKGPPPEPPVPPVPGVSEDEAGGPGSADRAEIELLYKALEEPLLLPRAQSVLYQSDLDESESCTAEDGATSRPLSSPPGRDSLYASGANLRDSPSYPDSSPEGPNEALPPPPPAPPGPPEIYYTSRPPALVARNPLQGYYQVRRPSHEGYLAAPSLEGPGPDGDGQMQLVTSL",glycan array binding signal (z-score),[1],0.213
same,glycan array binding signal (z-score),[14],15.8
same,glycan array binding signal (z-score),[15],-0.219
same,glycan array binding signal (z-score),Gal(b1-3)Gal(b1-4)GlcNAc,0.16
same,glycan array binding signal (z-score),Gal(b1-3)GalNAc,0.025
same,glycan array binding signal (z-score),[16],1.66
same,glycan array binding signal (z-score),[17],-0.105
same,glycan array binding signal (z-score),Gal3S(b1-3)GlcNAc,2.08
same,glycan array binding signal (z-score),Gal6S(b1-4)Glc6S,1.13
same,glycan array binding signal (z-score),Gal6S(b1-4)GlcNAc,1.27
same,glycan array binding signal (z-score),GalNAc(b1-3)Gal,0.793
same,glycan array binding signal (z-score),GlcNAc(b1-4)GlcNAc,-0.282
same,glycan array binding signal (z-score),Man(a1-2)Man(a1-3)Man,-0.173
same,glycan array binding signal (z-score),[18],0.551
same,glycan array binding signal (z-score),[19],0.014
same,glycan array binding signal (z-score),[20],-0.317
same,glycan array binding signal (z-score),[21],0
same,glycan array binding signal (z-score),[22],-0.26
same,glycan array binding signal (z-score),[23],-0.433
same,glycan array binding signal (z-score),[24],-0.402
same,glycan array binding signal (z-score),[25],-0.065
same,glycan array binding signal (z-score),Neu5Ac(a2-3)GalNAc,0.587
same,glycan array binding signal (z-score),[26],0.157
same,glycan array binding signal (z-score),[13],-0.261
same,glycan array binding signal (z-score),[27],-0.422
same,glycan array binding signal (z-score),Neu5Gc(a2-6)GalNAc,1.3
